Data taken from PubChem BioAssay (EPA / NIEHS).
“And” between values parts separate entries of the source, which are not always exact repeats. Equal entries are not always repeated. Results filed as inconclusive are left out. Some structures have more than one record in an assay (separate samples or runs), and their calls can disagree. The source made the active and inactive calls. How the source made its calls, unless noted: active means hit-call score of the fitted dose curve at least 0.9, where 1 is the maximum; inconclusive means response in the unintended direction; inactive means score below 0.9.

How the values were obtained:
[1] = target: chicken Estrogen Receptor (ERa), ESR1 (gene 396099) (UniProt P06212); experiment: ATG_chERa_XSP2: Attagene TRANS-FACTORIAL Multi-Species (XSP2) HepG2 Assay for chicken Estrogen Receptor (ERa) (AID 2283817);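 further: actives raise reporter signal above DMSO so AC50 reflects ER activation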
In short: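 Readout: fluorescent reporter-transcript fragments resolved by capillary electrophoresis after RT-PCR and HpaI cut. Chicken ERa-Gal4 fusion in transiently transfected HepG2, dosed for 24 h; activity taken as increase over DMSO baseline.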

[2] = test system: zebrafish Estrogen Receptor (ER2a), gene 317734; experiment: ATG_zfER2a_XSP2: Attagene TRANS-FACTORIAL Multi-Species (XSP2) HepG2 Assay for zebrafish Estrogen Receptor (ER2a) (AID 2283818);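 further: hits raise reporter mRNA so AC50 reflects activation of zebrafish ER2a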
In short: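 Multiplexed trans-reporter readout: RT-PCR then capillary electrophoresis of reporter transcripts after 24 h compound treatment. Human HepG2 carries transfected zebrafish ER2a-Gal4 chimera; 3 nM 6-alpha-fluorotestosterone plus 1.5 nM norgestrel present. Induction scored against DMSO.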

[3] = ATG_M_19_XSP2: Attagene TRANS-FACTORIAL Multi-Species (XSP2) HepG2 Assay for M32 Transcription Factor (Internal Marker) (AID 2283822)
In short: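 Internal background marker in a multi-species nuclear receptor TRANS panel: transfected HepG2 cells exposed 24 h, with 3 nM 6-alpha-fluorotestosterone and 1.5 nM norgestrel present. Readout is RT-PCR of reporter transcripts resolved by capillary electrophoresis, gain-of-signal versus DMSO.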

[4] = test system: zebrafish Estrogen Receptor (ER2b), gene 317733; experiment: ATG_zfER2b_XSP2: Attagene TRANS-FACTORIAL Multi-Species (XSP2) HepG2 Assay for zebrafish Estrogen Receptor (ER2b) (AID 2283823);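 further: fitted upward as reporter gain over DMSO so potency reflects activation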
In short: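 Read-out: fluorescent reporter mRNA, measured by RT-PCR then capillary electrophoresis after HpaI digestion. HepG2 cells carried transiently transfected multi-reporter TRANS constructs (NR-Gal4 chimeras); 24 h chemical exposure; activity scored upward versus DMSO control.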

[5] = target: Estrogen receptor (Homo sapiens) (UniProt P03372); experiment: ATG_hERa_XSP2: Attagene TRANS-FACTORIAL Multi-Species (XSP2) HepG2 Assay for human Estrogen Receptor (ERa) (AID 2283827)
In short: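 Trans-activation of exogenous human ERa-Gal4 chimera read in HepG2 as reporter transcript after 24 h exposure; medium included 3 nM 6-alpha-fluorotestosterone and 1.5 nM norgestrel. Quantified by RT-PCR with capillary electrophoresis, positive-direction fitting against DMSO.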

[6] = test system: frog Estrogen Receptor (ER2), gene 100174814; experiment: ATG_frER2_XSP2: Attagene TRANS-FACTORIAL Multi-Species (XSP2) HepG2 Assay for frog Estrogen Receptor (ER2) (AID 2283828)
In short: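 Cells were transfected with reporter constructs under GAL4-UAS control, dosed with chemicals for 24 h, then lysed for RNA; the frog ER2-driven reporter mRNA was quantified by capillary electrophoresis of labeled PCR fragments, with activity fitted upward from DMSO.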

[7] = target: Peroxisome proliferator-activated receptor gamma (Homo sapiens) (UniProt P37231); experiment: ATG_hPPARg_XSP2: Attagene TRANS-FACTORIAL Multi-Species (XSP2) HepG2 Assay for human Peroxisome Proliferator-activated Receptor gamma (PPARg) (AID 2283829);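 further: actives raise reporter mRNA above DMSO so AC50 reflects PPARg activation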
In short: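 HepG2 cells transiently transfected with multiplexed GAL4-UAS reporter units for chimeric NR-Gal4 receptors, dosed 24 h. Reporter mRNA quantified by RT-PCR, 6-FAM labeling, HpaI digestion and capillary electrophoresis; gain-of-signal fitted against DMSO baseline.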

[8] = target: mouse Peroxisome Proliferator-activated Receptor gamma (PPARg), Pparg (gene 19016) (UniProt P37238); experiment: ATG_mPPARg_XSP2: Attagene TRANS-FACTORIAL Multi-Species (XSP2) HepG2 Assay for mouse Peroxisome Proliferator-activated Receptor gamma (PPARg) (AID 2283830);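 further: hits are gains in reporter mRNA above DMSO so AC50 marks activation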
In short: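 Multiplexed TRANS reporter readout: after 24 h chemical exposure of transfected HepG2 cells (with 3 nM 6-alpha-fluorotestosterone, 1.5 nM norgestrel present), RNA reverse-transcribed, amplified, 6-FAM-labelled and resolved by capillary electrophoresis; mouse PPARg-Gal4 induction scored against DMSO.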

[9] = target: zebrafish Thyroid Hormone Receptor alpha (TRa), thraa (gene 30670) (UniProt Q98867); experiment: ATG_zfTRa_XSP2: Attagene TRANS-FACTORIAL Multi-Species (XSP1) HepG2 Assay for zebrafish Thyroid Hormone Receptor alpha (TRa) (AID 2283832);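 further: actives raise zebrafish TRa-Gal4 reporter transcript above DMSO baseline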
In short: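 Readout is reporter mRNA induction, quantified by RT-PCR and capillary electrophoresis with fluorescent labelling, after 24 h compound exposure of transiently transfected HepG2 cells carrying NR-Gal4 chimera reporters. Activity fitted upward relative to DMSO.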

[10] = test system: zebrafish Peroxisome Proliferator-activated Receptor gamma (PPARg), gene 557037; experiment: ATG_zfPPARg_XSP2: Attagene TRANS-FACTORIAL Multi-Species (XSP2) HepG2 Assay for zebrafish Peroxisome Proliferator-activated Receptor gamma (PPARg) (AID 2283833);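 further: actives increase reporter signal over DMSO so AC50 reflects activation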
In short: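 HepG2 cells transiently transfected with GAL4-UAS reporter units expressing a zebrafish PPARg–GAL4 chimera; compound exposure 24 h. Reporter mRNA quantified by RT-PCR with fluorescent labelling and capillary electrophoresis; gain of signal fitted relative to DMSO baseline.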

[11] = test system: turtle Thyroid Hormone Receptor, alpha (TRa), gene 101949057; experiment: ATG_trTRa_XSP2: Attagene TRANS-FACTORIAL Multi-Species (XSP1) HepG2 Assay for turtle Thyroid Hormone Receptor, alpha (TRa) (AID 2283834);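 further: hits raise reporter mRNA over the DMSO baseline so AC50 marks activators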
In short: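 HepG2 cells transiently transfected with multiplexed GAL4-UAS reporter units expressing chimeric NR-Gal4 proteins were dosed for 24 hours. Reporter mRNA was quantified by RT-PCR with 6-FAM labelling and capillary electrophoresis, gain of signal scored against DMSO.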

[12] = ATG_M_61_XSP2: Attagene TRANS-FACTORIAL Multi-Species (XSP2) HepG2 Assay for M61 Transcription Factor (Internal Marker) (AID 2283835; active means hit-call score of the fitted dose curve at least 0.9, where 1 is the maximum; inactive means score below 0.9;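 further: active means a rise in signal above the DMSO baseline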)
In short: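 Transient MRTU transfection of human HepG2; 24 h chemical dosing with 3 nM 6-alpha-fluorotestosterone + 1.5 nM norgestrel added for AR stimulation. RNA isolated, RT, PCR, FAM-labelled, HpaI cut, CE read. Positive direction vs DMSO.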

[13] = target: zebrafish Thyroid Hormone Receptor beta (TRb), thrb (gene 30607) (UniProt Q9PVE4); experiment: ATG_zfTRb_XSP2: Attagene TRANS-FACTORIAL Multi-Species (XSP1) HepG2 Assay for zebrafish Thyroid Hormone Receptor beta (TRb) (AID 2283836)
In short: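 Reporter transcripts were measured by RT-PCR with fluorescent primer extension and capillary electrophoresis, 24 h after chemical dosing of transiently transfected HepG2 cells. Activity was scored as upward signal versus DMSO baseline.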

[14] = ATG_XTT_Cytotoxicity_XSP2: Cytotoxicity Assessment in the Attagene TRANS-FACTORIAL Multi-Species (XSP2) HepG2 Assay (AID 2283837)
In short: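 XTT-based cell number read-out in human HepG2 liver cells carrying transfected reporter units, measured 24 h after chemical dosing. Activity is signal loss versus DMSO baseline.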

[15] = target: human Thyroid hormone Receptor alpha (TRa), THRA (gene 7067) (UniProt P10827); experiment: ATG_hTRa_XSP2: Attagene TRANS-FACTORIAL Multi-Species (XSP2) HepG2 Assay for human Thyroid hormone Receptor alpha (TRa) (AID 2283838)
In short: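 Gain-of-signal in reporter mRNA, relative to DMSO, after 24 h dosing of transfected HepG2; quantitation by RT-PCR fragment analysis on capillary electrophoresis.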

[16] = target: frog Thyroid hormone Receptor alpha (TRa), thra-a (gene 397942) (UniProt P15204); experiment: ATG_frTRa_XSP2: Attagene TRANS-FACTORIAL Multi-Species (XSP2) HepG2 Assay for frog Thyroid hormone Receptor alpha (TRa) (AID 2283839)
In short: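 HepG2 cells transiently transfected with multiplexed GAL4-UAS reporter units expressing chimeric frog TRα-Gal4; reporter mRNA read 24 h after dosing by RT-PCR, FAM-labelled primer extension, HpaI digest and capillary electrophoresis. Gain of signal fitted versus DMSO.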

[17] = target: human Thyroid hormone Receptor beta (TRb), THRB (gene 7068) (UniProt P10828); experiment: ATG_hTRb_XSP2: Attagene TRANS-FACTORIAL Multi-Species (XSP2) HepG2 Assay for human Thyroid hormone Receptor beta (TRb) (AID 2283840);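 further: actives raise reporter mRNA so potency reflects agonist-like gain of signal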
In short: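 HepG2 cells were transiently transfected with GAL4-UAS multiplexed reporter units expressing chimeric NR-Gal4 proteins, dosed 24 h; reporter mRNA was quantified by RT-PCR, fluorescent labeling, HpaI digestion and capillary electrophoresis, fitted for gain of signal versus DMSO.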

[18] = test system: chicken Androgen Receptor (AR), gene 422165; experiment: ATG_chAR_XSP2: Attagene TRANS-FACTORIAL Multi-Species (XSP2) HepG2 Assay for chicken Androgen Receptor (AR) (AID 2283819);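 further: hits raise reporter mRNA above DMSO so potency is for activation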
In short: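 Readout is reporter mRNA induction via RT-PCR/capillary electrophoresis after 24 h chemical exposure, positive direction relative to DMSO. Transiently transfected HepG2 express chimeric chicken AR–GAL4; AR stimulated by 3 nM 6-alpha-fluorotestosterone and 1.5 nM norgestrel.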

[19] = test system: frog Androgen Receptor (AR), gene 399456; experiment: ATG_frAR_XSP2: Attagene TRANS-FACTORIAL Multi-Species (XSP2) HepG2 Assay for frog Androgen Receptor (AR) (AID 2283824);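 further: reporter mRNA from GAL4-UAS units driven by Xenopus AR-Gal4 chimera; actives raise reporter signal above DMSO so AC50 reflects agonist-like induction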
In short: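 Reporter transcript induction, read by RT-PCR with fluorescent capillary electrophoresis, in human liver HepG2 cells carrying an exogenous Xenopus AR-Gal4 fusion and GAL4-driven reporters; chemical exposure 24 hours, activity scored upward against DMSO controls.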

[20] = test system: zebrafish Androgen Receptor (AR), gene 100005148; experiment: ATG_zfAR_XSP2: Attagene TRANS-FACTORIAL Multi-Species (XSP2) HepG2 Assay for zebrafish Androgen Receptor (AR) (AID 2283825);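 further: hits raise reporter mRNA above DMSO so AC50 reflects agonist-type gain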
In short: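 After 24 h compound exposure in medium with 3 nM 6-alpha-fluorotestosterone plus 1.5 nM norgestrel, HepG2 cells carrying zebrafish AR–GAL4 reporter constructs were assessed for reporter mRNA gain by RT-PCR and capillary electrophoresis.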

Measured: AC50

zebrafish Thyroid Hormone Receptor beta (TRb), thrb (gene 30607), sequence (Q9PVE4 whole entry, looked up): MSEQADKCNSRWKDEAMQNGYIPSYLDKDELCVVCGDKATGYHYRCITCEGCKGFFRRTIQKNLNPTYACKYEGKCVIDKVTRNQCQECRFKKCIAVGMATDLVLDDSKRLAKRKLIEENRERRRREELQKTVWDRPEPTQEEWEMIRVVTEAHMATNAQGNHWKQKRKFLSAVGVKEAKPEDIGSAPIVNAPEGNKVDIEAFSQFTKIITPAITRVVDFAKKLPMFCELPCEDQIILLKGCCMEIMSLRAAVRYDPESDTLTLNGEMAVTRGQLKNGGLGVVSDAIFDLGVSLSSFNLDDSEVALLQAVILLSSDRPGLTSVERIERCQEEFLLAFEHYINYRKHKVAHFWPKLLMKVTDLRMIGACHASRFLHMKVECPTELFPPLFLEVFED
mouse Peroxisome Proliferator-activated Receptor gamma (PPARg), Pparg (gene 19016), sequence (P37238 whole entry, looked up, the tested form may be a part): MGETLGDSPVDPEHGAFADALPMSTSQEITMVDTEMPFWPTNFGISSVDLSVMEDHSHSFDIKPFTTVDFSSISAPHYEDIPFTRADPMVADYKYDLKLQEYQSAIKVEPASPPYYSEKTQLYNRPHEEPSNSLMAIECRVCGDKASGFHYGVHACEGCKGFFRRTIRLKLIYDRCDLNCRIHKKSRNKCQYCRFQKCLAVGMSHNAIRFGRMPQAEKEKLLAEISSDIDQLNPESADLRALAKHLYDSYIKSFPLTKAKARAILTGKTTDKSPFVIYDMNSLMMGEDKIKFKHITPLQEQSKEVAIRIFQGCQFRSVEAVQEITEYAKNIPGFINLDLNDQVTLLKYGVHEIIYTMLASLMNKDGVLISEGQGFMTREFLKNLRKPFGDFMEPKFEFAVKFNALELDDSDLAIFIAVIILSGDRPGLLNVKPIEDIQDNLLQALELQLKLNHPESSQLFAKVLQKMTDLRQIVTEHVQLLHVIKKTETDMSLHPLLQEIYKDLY
human Thyroid hormone Receptor alpha (TRa), THRA (gene 7067), sequence (P10827 whole entry, looked up, the tested form may be a part): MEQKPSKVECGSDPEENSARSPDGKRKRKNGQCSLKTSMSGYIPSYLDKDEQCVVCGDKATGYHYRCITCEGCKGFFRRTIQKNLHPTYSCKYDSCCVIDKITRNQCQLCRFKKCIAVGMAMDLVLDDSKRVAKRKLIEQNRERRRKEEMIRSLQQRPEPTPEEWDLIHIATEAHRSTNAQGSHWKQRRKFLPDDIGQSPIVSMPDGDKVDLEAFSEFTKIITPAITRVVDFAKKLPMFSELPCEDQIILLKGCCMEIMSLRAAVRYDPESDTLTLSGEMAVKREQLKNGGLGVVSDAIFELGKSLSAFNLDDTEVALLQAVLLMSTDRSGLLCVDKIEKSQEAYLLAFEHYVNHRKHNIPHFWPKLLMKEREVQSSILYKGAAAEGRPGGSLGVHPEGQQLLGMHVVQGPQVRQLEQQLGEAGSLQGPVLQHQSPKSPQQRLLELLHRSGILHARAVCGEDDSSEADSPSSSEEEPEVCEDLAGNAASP
frog Thyroid hormone Receptor alpha (TRa), thra-a (gene 397942), sequence (P15204 whole entry, looked up, the tested form may be a part): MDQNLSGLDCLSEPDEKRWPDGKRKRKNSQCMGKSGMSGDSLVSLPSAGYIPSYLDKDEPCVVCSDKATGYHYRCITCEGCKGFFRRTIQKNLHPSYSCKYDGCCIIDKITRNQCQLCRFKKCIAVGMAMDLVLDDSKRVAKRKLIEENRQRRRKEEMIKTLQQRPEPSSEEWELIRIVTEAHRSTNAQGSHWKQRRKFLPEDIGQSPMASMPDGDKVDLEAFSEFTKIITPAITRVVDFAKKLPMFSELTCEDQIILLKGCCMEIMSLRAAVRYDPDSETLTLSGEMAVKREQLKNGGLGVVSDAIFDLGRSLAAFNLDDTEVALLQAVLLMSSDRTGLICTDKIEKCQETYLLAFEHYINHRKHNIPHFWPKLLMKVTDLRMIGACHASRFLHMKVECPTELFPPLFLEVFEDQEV
human Thyroid hormone Receptor beta (TRb), THRB (gene 7068), sequence (P10828 whole entry, looked up, the tested form may be a part): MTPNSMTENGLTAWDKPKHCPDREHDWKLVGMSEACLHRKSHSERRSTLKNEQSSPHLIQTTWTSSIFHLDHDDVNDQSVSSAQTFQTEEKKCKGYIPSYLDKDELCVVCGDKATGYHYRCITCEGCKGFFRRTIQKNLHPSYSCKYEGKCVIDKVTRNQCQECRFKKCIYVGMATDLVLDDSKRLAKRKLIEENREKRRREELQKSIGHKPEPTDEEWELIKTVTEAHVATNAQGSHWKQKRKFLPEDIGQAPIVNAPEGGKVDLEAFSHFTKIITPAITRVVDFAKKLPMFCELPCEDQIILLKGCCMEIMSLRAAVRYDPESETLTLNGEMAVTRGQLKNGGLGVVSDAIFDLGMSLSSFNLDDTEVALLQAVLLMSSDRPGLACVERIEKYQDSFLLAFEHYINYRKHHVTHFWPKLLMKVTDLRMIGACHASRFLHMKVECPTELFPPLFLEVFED
chicken Estrogen Receptor (ERa), ESR1 (gene 396099), sequence (P06212 whole entry, looked up, the tested form may be a part): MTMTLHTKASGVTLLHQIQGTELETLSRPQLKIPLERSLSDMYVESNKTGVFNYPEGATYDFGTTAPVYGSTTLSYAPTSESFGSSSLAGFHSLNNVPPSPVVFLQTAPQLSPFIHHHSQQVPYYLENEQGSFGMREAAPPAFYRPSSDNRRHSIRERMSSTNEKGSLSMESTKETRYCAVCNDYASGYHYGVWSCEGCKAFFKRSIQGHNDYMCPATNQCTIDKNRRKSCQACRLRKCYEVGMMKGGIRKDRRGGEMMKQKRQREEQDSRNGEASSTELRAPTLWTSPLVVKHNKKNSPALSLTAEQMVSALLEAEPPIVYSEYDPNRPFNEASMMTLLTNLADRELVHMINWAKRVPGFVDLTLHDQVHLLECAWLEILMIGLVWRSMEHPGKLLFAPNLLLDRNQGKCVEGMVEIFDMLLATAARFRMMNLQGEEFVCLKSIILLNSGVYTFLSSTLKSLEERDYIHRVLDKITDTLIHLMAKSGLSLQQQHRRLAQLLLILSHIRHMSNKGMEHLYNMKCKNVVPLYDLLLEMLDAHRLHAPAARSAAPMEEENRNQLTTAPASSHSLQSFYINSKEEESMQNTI
zebrafish Thyroid Hormone Receptor alpha (TRa), thraa (gene 30670), sequence (Q98867 whole entry, looked up, the tested form may be a part): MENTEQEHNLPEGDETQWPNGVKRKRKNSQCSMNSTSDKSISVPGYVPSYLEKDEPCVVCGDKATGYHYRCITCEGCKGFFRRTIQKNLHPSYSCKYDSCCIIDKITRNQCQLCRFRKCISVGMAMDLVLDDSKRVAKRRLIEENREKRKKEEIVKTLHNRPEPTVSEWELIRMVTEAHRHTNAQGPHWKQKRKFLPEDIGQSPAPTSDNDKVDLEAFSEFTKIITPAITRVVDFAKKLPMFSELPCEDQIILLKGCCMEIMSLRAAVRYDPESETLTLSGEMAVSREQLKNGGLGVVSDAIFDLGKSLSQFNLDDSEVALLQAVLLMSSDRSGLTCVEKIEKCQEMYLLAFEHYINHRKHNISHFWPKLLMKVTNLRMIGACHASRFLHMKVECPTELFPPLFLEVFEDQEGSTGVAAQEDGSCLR
Estrogen receptor (Homo sapiens), sequence (P03372 whole entry, looked up, the tested form may be a part): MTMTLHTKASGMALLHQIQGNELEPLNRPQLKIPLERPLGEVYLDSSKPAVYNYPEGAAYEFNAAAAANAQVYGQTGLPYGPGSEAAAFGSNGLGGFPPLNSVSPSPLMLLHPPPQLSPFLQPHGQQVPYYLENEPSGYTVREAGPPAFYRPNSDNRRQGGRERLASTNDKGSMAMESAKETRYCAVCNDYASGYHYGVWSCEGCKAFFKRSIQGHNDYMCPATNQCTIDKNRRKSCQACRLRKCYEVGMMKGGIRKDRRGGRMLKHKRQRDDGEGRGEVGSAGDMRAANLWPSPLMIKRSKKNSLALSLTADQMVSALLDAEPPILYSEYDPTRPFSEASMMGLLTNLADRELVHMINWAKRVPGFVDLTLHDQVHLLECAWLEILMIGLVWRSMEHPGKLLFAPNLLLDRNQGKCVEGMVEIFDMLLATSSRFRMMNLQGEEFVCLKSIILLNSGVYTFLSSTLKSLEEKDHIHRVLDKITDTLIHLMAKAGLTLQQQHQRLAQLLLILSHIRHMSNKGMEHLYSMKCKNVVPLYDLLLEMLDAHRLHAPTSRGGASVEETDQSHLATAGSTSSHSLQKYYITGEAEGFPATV
Peroxisome proliferator-activated receptor gamma (Homo sapiens), sequence (P37231 whole entry, looked up, the tested form may be a part): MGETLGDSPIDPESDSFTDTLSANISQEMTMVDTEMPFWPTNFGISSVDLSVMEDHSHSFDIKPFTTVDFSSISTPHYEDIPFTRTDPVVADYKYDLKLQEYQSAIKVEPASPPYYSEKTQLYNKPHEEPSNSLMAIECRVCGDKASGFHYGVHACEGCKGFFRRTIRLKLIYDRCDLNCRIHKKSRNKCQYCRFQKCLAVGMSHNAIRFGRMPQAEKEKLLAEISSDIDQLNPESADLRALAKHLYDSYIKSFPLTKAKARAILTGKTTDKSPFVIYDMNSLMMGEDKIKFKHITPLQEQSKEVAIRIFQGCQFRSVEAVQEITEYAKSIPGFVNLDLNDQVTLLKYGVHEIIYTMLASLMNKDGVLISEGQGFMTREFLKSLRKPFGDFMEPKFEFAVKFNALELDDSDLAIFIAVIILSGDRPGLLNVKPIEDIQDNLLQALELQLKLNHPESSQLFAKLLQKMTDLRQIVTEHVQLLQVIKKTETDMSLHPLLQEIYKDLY

Oc1ccccc1Cc1ccccc1O
active: [1] 7.64 µM | [2] 27.3 µM and 8.24 µM | [4] 29.1 µM and 18.2 µM | [5] 26.9 µM and 8.47 µM | [6] 27 µM and 10.5 µM | [7] 43.4 µM and 30.3 µM | [8] 58.3 µM and 34.4 µM
inactive: [1] | [3] | [9] | [10] | [11] | [12] | [13] | [14] | [15] | [16] | [17]

N#Cc1ccc(C2CCCc3cncn32)cc1 (stereo unspecified)
active: [4] 93.7 µM
inactive: [2] | [18] | [4] | [5] | [6] | [7] | [8] | [9] | [10] | [11] | [12] | [13] | [14] | [16]

COc1ccc(C(=O)c2ccccc2)c(O)c1
inactive: [1] | [9] | [10] | [11] | [12] | [13] | [14] | [15] | [16] | [17]
active: [1] 6.73 µM | [2] 9.9 µM | [4] 43.3 µM and 14.3 µM | [5] 6.54 µM and 26.4 µM | [6] 7.66 µM and 2.39 µM | [7] 74.1 µM and 41.1 µM | [8] 78.9 µM and 63.2 µM

O=C(O)/C=C/c1ccccc1
inactive: [1] | [2] | [4] | [5] | [7] | [8] | [10] | [13] | [14] | [15] | [17]

CC(CCC(=O)O)(c1ccc(O)cc1)c1ccc(O)cc1
inactive: [1] | [18] | [19] | [20] | [6] | [7] | [8] | [9] | [10] | [11] | [12] | [13] | [14] | [15] | [16] | [17]
active: [2] 46.6 µM and 34.7 µM | [4] 42.6 µM and 13.2 µM | [5] 17.4 µM and 2.94 µM | [6] 27.5 µM
